Laboratory results from PubChem BioAssay (NCATS).
Results filed as inconclusive are left out. Where a call stands in place of a potency, no number is given. Unmarked numbers belong to inactive results. The source made the active and inactive calls. Calls follow the shape of the dose curve; as a rule, active = well fitted curve in the direction sought with a large enough effect; inconclusive = small, poorly fitted or top-dose-only effect, or another doubt; inactive = no such curve, though single readings can be large; an effect the other way counts as inactive or inconclusive. Numbered stars: 1 amine (or outer) side, 2 acyl side, 3 side chain; on linkers, the order of the positions; unused ones are H or OH. Square brackets hold non-standard residues; d marks the D form. Peptide text beside a SMILES is read from it. ξ: configuration not given here. X4 = O=C(C1CC2(c3ccc(O)cc3)c3ccccc3NC2N1[*:1])[*:2]; ξW = NC(Cc1c[nH]c2ccccc12)C(=O)O; ξY = NC(Cc1ccc(O)cc1)C(=O)O

How the values were obtained:
[1] = OV-KATE Cancer Cell Toxicity qHTS against the NCATS CANVASS Library (AID 1347345); also: potency is read from the fitted curve at half-maximal effect
Outline: (§1)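 1000 cells/well; 4 h settle; 11-pnt titration; 72 h, 37 degrees C, 5% CO2; CellTiter-Glo, 15min RT; luminescence read.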

[2] = UWB1.289 Cancer Cell Toxicity qHTS against the NCATS CANVASS Library (AID 1347347); also: nearly all actives have a fitted effect of over 60% in size; also: potency is read from the fitted curve at half-maximal effect
Outline: as §1

[3] = OV-SAHO Cancer Cell Toxicity qHTS against the NCATS CANVASS Library (AID 1347348); also: nearly all actives have a fitted effect of over 55% in size; also: potency is read from the fitted curve at half-maximal effect
Outline: as §1

[4] = SW1088 Cancer Cell Toxicity qHTS against the NCATS CANVASS Library (AID 1347350); also: nearly all actives have a fitted effect of over 75% in size; also: potency is read from the fitted curve at half-maximal effect
Outline: as §1

[5] = A2780 Cisplatin Sensitive Ovarian Cancer Cell Toxicity qHTS against the NCATS CANVASS Library (AID 1347353); also: nearly all actives have a fitted effect of over 60% in size; also: potency is read from the fitted curve at half-maximal effect
Outline: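 Seventy-two-hour exposure of cisplatin-sensitive A2780 ovarian cells to an 11-concentration qHTS series; cytotoxicity is inferred from loss of ATPLite luminescence. Bortezomib titration served as positive control.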

[6] = UWB1.289-WTBRCA1 Cancer Cell Toxicity qHTS against the NCATS CANVASS Library (AID 1347354); also: potency is read from the fitted curve at half-maximal effect
Outline: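 qHTS cytotoxicity: compounds tested in 11 concentrations on 1000 seeded cells per well over 72 h; bortezomib served as control; signal from CellTiter-Glo luminescence.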

[7] = HPAF-II 12hr Apoptosis Induction qHTS against the NCATS CANVASS Library (AID 1347358)
Outline: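 Apoptosis in HPAF-II pancreatic cancer cells is scored as caspase 3/7 luminescence following a 12-hour exposure to an 11-point compound series.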

[8] = HPAF-II 18hr Apoptosis Induction qHTS against the NCATS CANVASS Library (AID 1347360)
Outline: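 HPAF-II cells at 500/well were exposed for 18 h at 37 C to an 11-point compound series. Caspase-3/7 activity was read by Caspase-Glo luminescence after 15 min at RT.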

[9] = G06 Cancer Cell Toxicity qHTS against the NCATS CANVASS Library (AID 1347368); also: nearly all actives have a fitted effect of over 60% in size; also: potency is read from the fitted curve at half-maximal effect
Outline: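 Cytotoxicity toward canine glioma G06 cells is scored from cellular ATP via luminescence after 72 hr compound exposure at 500 cells/well.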

[10] = qHTS for Hypoxia signaling pathway (HIF-1) antagonists against the NCATS CANVASS Library (AID 1347374); also: nearly all actives have a fitted effect of over 60% in size; also: potency is read from the fitted curve at half-maximal effect
Outline: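 HRE-bla ME-180 cells (2,000/well, 0.5% dialyzed FBS) were pre-incubated 5 h, then given an 11-point compound series plus CoCl2 (60 uM solution as added) for 17 h at 37C. CCF4 β-lactamase read (ex 405, em 460/530 nm) after 2 h at RT.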

[11] = qHTS for Hypoxia signaling pathway (HIF-1) agonists against the NCATS CANVASS Library (AID 1347375); also: potency is read from the fitted curve at half-maximal effect
Outline: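 Inducers of HIF-1 signaling were detected in ME-180 cells bearing an HRE-driven beta-lactamase reporter after 17 h compound exposure. Activity came from CCF4-AM FRET emission ratio (460/530 nm) in qHTS format.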

[12] = DH5-alpha competent E. coli microbial cell viability qHTS against the NCATS CANVASS Library (AID 1347377); conditions: outcome: dose series up to 46.1 µM unless noted
Outline: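 Cell viability of competent DH5-alpha E. coli is scored from ATP content by luminescence. Cells sit overnight at 37C with compound across an 11-point concentration series.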

[13] = qHTS for H2AX Agonists against the NCATS CANVASS Library (AID 1347378); also: potency is read from the fitted curve at half-maximal effect
Outline: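 CHO-K1 cells (1000/well, overnight at 37C) exposed to compounds at several concentrations for 3 hr at 37C, 0.76% DMSO final. Lysates read by TR-FRET (phospho-H2AX S139 Eu-cryptate antibody / H2AX-d2 antibody) after 24 hr at room temperature; 665/615 nm ratio.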

[14] = qHTS for Activators of p53 Stress Response Pathway screened against the NCATS CANVASS Library (AID 1347388)
Outline: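 Beta-lactamase reporter driven by p53 response elements in HCT-116 cells, read as the 460 nm/530 nm emission ratio after CCF4 loading, following 16 h of exposure to an 11-point series. Cell viability was measured in the same wells by CellTiter-Glo luminescence.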

[15] = qHTS assay for small molecule disruptors of mitochondrial membrane potential screened against the NCATS CANVASS Library (AID 1347389); also: nearly all actives have a fitted effect of over 60% in size; also: potency is read from the fitted curve at half-maximal effect
Outline: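 Compounds tested in 11-point qHTS series on HepG2 cells for 1 hr; membrane-potential dye added for 30 min at 37C. Lower red-to-green ratio indicates loss of potential.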

[16] = qHTS for activators of Nrf2/ARE signaling pathway screened against the NCATS CANVASS Library (AID 1347391); also: nearly all actives have a fitted effect of over 60% in size; also: potency is read from the fitted curve at half-maximal effect
Outline: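 Cells carrying an ARE-driven beta-lactamase reporter (HepG2 background) are dosed for 16 h, then stained with CCF4. Cell viability in the same wells is measured by CellTiter-Glo luminescence.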

[17] = qHTS for inhibitors of ER calcium dysfunction: SERCaMP assay screened against the NCATS CANVASS Library (AID 1347393); also: nearly all actives have a fitted effect of over 40% in size; also: potency is read from the fitted curve at half-maximal effect
Outline: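 Thapsigargin-induced ER calcium depletion drives GLuc-SERCaMP secretion from SH-SY5Y cells; compounds given 16 h beforehand were scored by lowered coelenterazine luminescence after 4 h challenge.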

[18] = qHTS for inhibitors of Wild type Zika virus screened against the NCATS CANVASS Library (AID 1347396);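 also: ATP luminescence of surviving cells so rescue from viral cell killing; series mostly up to about 46 µM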
Outline: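 Using ATP-based luminescence (CellTiter Glo), this screen scores rescue of Vero 766 cells from wild-type Zika killing at 72 h post-infection. Compounds are tested in a concentration series.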

[19] = Redox Reaction Profiling qHTS: Assay Interference Panel against the NCATS CANVASS Library (AID 1347401)
Outline: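 Cell-free redox surrogate: 5 uM resazurin + 200 uM DTT, 50 mM HEPES pH 7.3/50 mM NaCl; cpds pinned, 11-pt qHTS; Ex525/Em598 read t0 and t=15 min, dark.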

[20] = Secretion counterscreen for inhibitors of the SERCaMP assay screened against the NCATS CANVASS Library (AID 1347390);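 also: light from luciferase secreted into medium read as a measure of general secretion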; also: potency is read from the fitted curve at half-maximal effect
Outline: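 SH-SY5Y cells with constitutively secreted GLuc reporter, 1000 cells/well, treated 20 h at 37C with compounds at 0.001 - 77 uM final; secreted luciferase read as luminescence after coelenterazine; Brefeldin A as positive control.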

| Structure (SMILES) | Potency [1] | Potency [2] | Potency [3] | Potency [4] | Potency [5] | Potency [6] | Potency [7] | Potency [8] | Potency [9] | Potency [10] | Potency [11] | outcome [12] | Potency [13] | Potency [14] | Potency [15] | Potency [16] | Potency [17] | Potency [18] | Potency [19] | Potency [20] |
| --- | --- | --- | --- | --- | --- | --- | --- | --- | --- | --- | --- | --- | --- | --- | --- | --- | --- | --- | --- | --- |
| O=C(O)CC1OCc2c(O)cccc21 (configuration not stated) | inactive | inactive | inactive | inactive | inactive | inactive | inactive | inactive | inactive | inactive | inactive | inactive | inactive | inactive | inactive | inactive | inactive | inactive | inactive |  |
| C1=C2CCCN[C@@H]2[C@@H]2CCN3CCCC[C@@H]3[C@H](C1)C2 | inactive | inactive | inactive | inactive | inactive | inactive | inactive | inactive | inactive | inactive | inactive | inactive |  | inactive | inactive | inactive | inactive | inactive | inactive | inactive |
| C[C@@H]1O[C@H](c2c(O)cc(O)c3c(=O)cc(-c4ccc(O)cc4)oc23)[C@H](O)[C@H](O)[C@H]1O | inactive | inactive | inactive | inactive | inactive | inactive | inactive | inactive | inactive | inactive | inactive | inactive | inactive | inactive | inactive | inactive | inactive | inactive | inactive | inactive |
| CC(C)=CCC/C(C)=C/Cc1c(O)c(CC=C(C)C)c(O)c2c(=O)c3cc(O)ccc3oc12 | 2.36 µM (active) | 8.38 µM (active) | 10.6 µM (active) | 9.43 µM (active) | 14.8 µM (active) | 14.9 µM (active) |  |  | 23.5 µM (active) |  | 13.3 µM (active) | inactive |  |  | 1.86 µM (active) | 2.63 µM (active) |  |  | inactive | inactive |
| C=C1C(=O)O[C@H]2[C@H]1CC/C(CO)=C\CC[C@@]1(C)O[C@@H]21 | 18.8 µM (active) | 7.47 µM (active) | 23.6 µM (active) |  | 2.96 µM (active) |  | inactive | inactive | 11.8 µM (active) | 4.72 µM (active) | inactive | inactive | 21.7 µM (active) |  |  | inactive | 4.31 µM (active) | inactive | inactive | 34.3 µM (active) |
| CC[C@H](C)[C@H](NC(=O)C(Cc1ccc(O)cc1)NC(=O)C(Cc1c[nH]c2ccccc12)NC(=O)[C@H](C)N)C(=O)N1C(C(=O)NC(Cc2ccc(O)cc2)C(=O)O)CC2(c3ccc(O)cc3)c3ccccc3NC12 (some centres not stated) (H-A[ξW][ξY]I[X4][ξY]-OH) | inactive | inactive | inactive | inactive | inactive | inactive |  | inactive | inactive | inactive | inactive | inactive | inactive | inactive | inactive | inactive | inactive | inactive |  | inactive |
| CO[C@@H]1[C@H](O)[C@@H](C)O[C@@H](OC[C@@H]2C(C)OC(=O)/C=C/[C@H](C)C(O[C@@H]3O[C@H](C)CC4(OC(=O)O[C@@H]4C)C3O)[C@@H](C)CC(C)C(=O)CC[C@H]3OC23)[C@@H]1OC (some centres not stated) | inactive | inactive | inactive | inactive | inactive | inactive |  |  |  | inactive | inactive | inactive |  | inactive | inactive |  |  | inactive | inactive | inactive |
| O=C1c2c(O)cc(O)cc2O[C@@H](c2ccc(O)cc2)[C@@H]1c1c(O)cc(O)c2c(=O)cc(-c3ccc(O)c(O)c3)oc12 | inactive | inactive | inactive | inactive | inactive | inactive |  |  |  | inactive | inactive |  |  |  |  | inactive | inactive | inactive | inactive | inactive |
| CC1(C)[C@H](Br)CC[C@]23C[C@]4(C)C(=O)CC12C[C@H]34 | inactive | inactive | inactive | inactive | inactive | inactive |  | inactive | inactive | inactive | inactive | inactive | inactive | inactive | inactive | inactive | inactive | inactive | inactive | inactive |
| OCc1ccc2ocnc2c1 | inactive | inactive | inactive | inactive | inactive | inactive |  | inactive | inactive | inactive | inactive | inactive |  | inactive | inactive | inactive | inactive | inactive | inactive | inactive |
| COc1cc(/C=C/C(=O)O)ccc1O | inactive | inactive | inactive | inactive | inactive | inactive | inactive | inactive | inactive | inactive | inactive | inactive | inactive | inactive | inactive | inactive | inactive | inactive | inactive |  |
| CO[C@@H]1[C@H](O)[C@@H](C)O[C@@H](OC[C@H]2/C=C/C=C/C(=O)C(C)C[C@H](C)C(O[C@@H]3O[C@H](C)CC4(OC(=O)O[C@@H]4C)C3O)[C@@H](C)/C=C/C(=O)OC2C)[C@@H]1OC (some centres not stated) | inactive | inactive | inactive | inactive | inactive | inactive | inactive | inactive |  | inactive | inactive | inactive | inactive | inactive | inactive | 14.8 µM (active) | 15.3 µM (active) | inactive | inactive | inactive |
